About 83,000 compounds went through this panel and 20% of them were active in at least one assay; those are over-represented in the sample as a whole.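 The endpoint reported here, percent growth, reads 100 for growth as untreated, 0 for no net growth and -100 for all cells dead.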 A number with no mark means an inactive call. Active and inactive are the calls of the source. The calls were made as follows: active = growth percent below 10; inactive = the rest.
Legend:
Experiment in all cases: NCI-60 one-dose screen, 48 h (100 = growth as untreated, 0 = no growth, -100 = all killed)
Conditions in all cases: 10 µM unless noted
DU-145 prostate = tested on: DU-145 prostate
K-562 leukemia = tested on: K-562 leukemia
MALME-3M melanoma = tested on: MALME-3M melanoma
MDA-MB-231 breast = tested on: MDA-MB-231 breast
RXF 393 renal = tested on: RXF 393 renal
SF-268 CNS = tested on: SF-268 CNS
SF-295 CNS = tested on: SF-295 CNS
SF-539 CNS = tested on: SF-539 CNS
UACC-257 melanoma = tested on: UACC-257 melanoma
M14 melanoma = tested on: M14 melanoma
HCT-15 colon = tested on: HCT-15 colon
HT29 colon = tested on: HT29 colon
SNB-75 CNS = tested on: SNB-75 CNS
SNB-19 CNS = tested on: SNB-19 CNS
U251 CNS = tested on: U251 CNS
PC-3 prostate = tested on: PC-3 prostate
SK-MEL-5 melanoma = tested on: SK-MEL-5 melanoma
UACC-62 melanoma = tested on: UACC-62 melanoma
LOX IMVI melanoma = tested on: LOX IMVI melanoma
SK-MEL-28 melanoma = tested on: SK-MEL-28 melanoma

Row | Compound | growth (DU-145 prostate) [%] | growth (K-562 leukemia) | growth (MALME-3M melanoma) | growth (MDA-MB-231 breast) | growth (RXF 393 renal) [%] | growth (SF-268 CNS) [%] | growth (SF-295 CNS) [%] | growth (SF-539 CNS) | growth (UACC-257 melanoma) | growth (M14 melanoma) | growth (HCT-15 colon) [%] | growth (HT29 colon) | growth (SNB-75 CNS) | growth (SNB-19 CNS) [%] | growth (U251 CNS) | growth (PC-3 prostate) [%] | growth (SK-MEL-5 melanoma) | growth (UACC-62 melanoma) | growth (LOX IMVI melanoma) | growth (SK-MEL-28 melanoma) [%]
1 | COc1ccc(Cn2cc(C(=O)N=Nc3c(O)[nH]c4c(C)cccc34)nn2)cc1 | 60.4 | 63.2% | 40.5% | 51% | 81.9 | 87.3 | 111 | 80.1% | 93.7% | 71.9% | 68 | 67.4% | 27.3% | 97.5 | 108% | 61.3 | 93.8% | 74.1% | 75.3% | –
2 | Cc1[nH]c(C2CC(c3ccc(C(F)(F)F)c(F)c3)=NN2c2ccccc2)c(C)c1C(=O)NCC(F)(F)F (stereo not drawn) | 94.7 | 76% | 79.7% | 88.8% | 80.8 | 84.7 | 87.1 | 94.4% | 97.6% | 94.8% | 76.2 | 84.6% | 82.5% | 85.6 | 91% | 74.6 | 95.7% | 75.5% | 88.6% | –
3 | CNC1=C([N+](=O)[O-])C(c2ccc(OC)cc2)C(C#N)=C(c2cccs2)O1 (stereo not drawn) | 113 | 105% | 98.6% | 99.5% | 121 | 101 | 101 | 100% | 106% | 103% | 108 | 118% | 95.5% | 105 | 101% | 101 | 100% | 101% | 95.3% | –
4 | CC(C)(C)n1cc(-c2ccnc(NCCCNS(=O)(=O)c3ccc(C(F)(F)F)cc3)c2)c(-c2cccc(F)c2)n1 | 92.6 | 30.9% | 105% | 93.8% | 92.2 | 87.2 | 94.7 | 74.1% | 94.4% | 81.2% | 37.7 | 16.5% | 66.6% | 86.5 | 67.6% | 71.9 | 78.9% | 89.4% | 73.6% | –
5 | N#Cc1c(-c2ccccc2)nc(SCC(O)CN2CCOCC2)nc1N1CCOCC1 (stereo not drawn) | 61.7 | 90% | 23.1% | 77.3% | 72.5 | 62.3 | 43.6 | 56.6% | 17.1% | 59.9% | 80.1 | 68.5% | -4.63% (active) | 65.8 | 81.4% | 56.5 | 66.6% | 42.9% | 78% | –
6 | C=C(CNCCO)[C@@H]1CC[C@]2(CO)CC[C@]3(C)[C@H](CC[C@@H]4[C@@]5(C)CCC(N)C(C)(C)[C@@H]5CC[C@]43C)[C@@H]12 (stereo partly drawn) | 53 | -43.3% (active) | -75.1% (active) | 2.59% (active) | 50.4 | 33.1 | 46.5 | -6.75% (active) | -81.5% (active) | -70.2% (active) | 77 | -22.4% (active) | 43.5% | 53.9 | -78.5% (active) | 61.9 | -87.8% (active) | 9.7% (active) | -67.8% (active) | –
7 | C/C(=N\O)c1ccc(NC(=O)CSc2nnc(-c3cc(-c4ccc(S(N)(=O)=O)cc4)nc4ccccc34)n2-c2ccccc2)cc1 | 80.3 | 43% | 80% | 74.3% | 83.9 | 60.3 | 92.2 | 76.4% | 87.3% | 74.4% | 81 | 66.2% | 24.3% | 66.9 | 62.5% | 63.6 | 54% | 62.4% | 37.7% | 84.4
8 | C[C@H](C(=O)N(CCc1ccc(Cl)c(Cl)c1)Cc1cncs1)[C@@H]1CC[C@H](C[C@H](C)n2cc(CN3CCC(c4ccc(Cl)cc4)CC3)nn2)O1 | 112 | -75.9% (active) | 101% | 93.5% | 103 | 102 | 99.2 | 101% | 102% | 99.1% | 99.6 | 102% | 97.6% | 94.5 | 100% | 86.5 | 101% | 90.3% | 98.3% | –
